Test results: PubChem BioAssay AID488969 (Vanderbilt High Throughput Screening Facility, 2010)
The full ranking holds about 110,000 compounds; the median of “z-score” is about -0.1, and the highest 2% start at about 2. This is one part of a sample in which the highest values are shown more often than they occur. Activity calls are given as the source filed them.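 Rule for the calls: active = z-score in the third read window above 3 or below -3; inactive = the rest.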

What follows are molecules tested against Metabotropic glutamate receptor 8 (Rattus norvegicus) (UniProt P70579) (assay: rat mGluR8 modulators via GIRK flux, primary screen, cell-based, thallium flux, HTS (AID 488969)). Conditions: HEK293 rat mGluR8, GIRK (G protein-gated inwardly rectifying potassium channel) thallium flux, FluoZin2; at 10 µM; stronger effect = higher value; submaximal glutamate (EC20) added with thallium.
Metabotropic glutamate receptor 8 (Rattus norvegicus), sequence (P70579 whole entry, looked up): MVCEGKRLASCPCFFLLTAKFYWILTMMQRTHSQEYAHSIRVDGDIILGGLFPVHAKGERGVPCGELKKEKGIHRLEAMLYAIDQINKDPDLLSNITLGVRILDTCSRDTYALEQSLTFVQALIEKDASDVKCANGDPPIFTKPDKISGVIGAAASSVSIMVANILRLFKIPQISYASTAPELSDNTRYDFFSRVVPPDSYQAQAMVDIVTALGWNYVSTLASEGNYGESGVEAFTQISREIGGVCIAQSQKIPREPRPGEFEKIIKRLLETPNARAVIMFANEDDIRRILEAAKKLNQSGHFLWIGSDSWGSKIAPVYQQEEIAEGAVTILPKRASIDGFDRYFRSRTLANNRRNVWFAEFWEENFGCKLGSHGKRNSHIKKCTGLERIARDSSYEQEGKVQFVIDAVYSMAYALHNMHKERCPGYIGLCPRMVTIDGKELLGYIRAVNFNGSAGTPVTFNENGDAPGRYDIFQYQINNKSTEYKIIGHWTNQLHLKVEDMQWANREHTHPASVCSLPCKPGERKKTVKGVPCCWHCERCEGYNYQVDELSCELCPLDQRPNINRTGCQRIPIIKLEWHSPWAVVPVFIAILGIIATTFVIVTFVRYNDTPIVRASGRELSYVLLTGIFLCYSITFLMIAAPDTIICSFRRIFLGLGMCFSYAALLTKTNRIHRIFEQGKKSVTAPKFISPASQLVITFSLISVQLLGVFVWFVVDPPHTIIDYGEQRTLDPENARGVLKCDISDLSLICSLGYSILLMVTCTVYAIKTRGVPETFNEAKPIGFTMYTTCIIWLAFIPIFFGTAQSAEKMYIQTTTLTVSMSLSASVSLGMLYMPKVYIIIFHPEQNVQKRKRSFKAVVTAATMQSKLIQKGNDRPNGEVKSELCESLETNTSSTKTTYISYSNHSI

SMILES | z-score
CC(C)Oc1ccc(/C(O)=C2/C(=O)C(=O)N(CCCn3ccnc3)C2c2cccnc2)cc1 (stereo unspecified) | -0.0218
O=C(CCc1ccccc1)Nc1cc(Cl)ccc1O | -0.624
Cc1ccc(C)c(Oc2ncnc(N)c2[N+](=O)[O-])c1 | 0.623
CCCCS(=O)CC(CS(=O)CCCC)OC(=O)c1ccccc1 (stereo unspecified) | 0.895
Nc1nc(-c2cccnc2)nn1C(=O)COc1ccccc1 | -0.135
COC(=O)c1c(NC(=O)C2COc3ccccc3O2)sc2c1CCN(Cc1ccccc1)C2 (stereo unspecified) | 0.0786
COc1ccccc1NC(=O)c1cc(Cl)ccc1NC(=O)c1ccco1 | 0.52
Cn1c(NCC(O)CO)nc2c1c(=O)n(Cc1ccc(Cl)c(Cl)c1)c(=O)n2C (stereo unspecified) | -0.188
CCN1CCN(Cc2cccc(Oc3ccccc3)c2)CC1 | 0.156
NS(=O)(=O)c1ccc(CCN2C(=O)/C(=C\c3ccc(Cl)cc3)SC2=S)cc1 | 0.283
Cc1cccc(OCC(=O)NC(=S)Nc2ccccc2N2CCOCC2)c1 | 3.14 (active)
Cc1ccccc1NC(=S)NNC(=O)c1csc2c1CCC(C)C2 (stereo unspecified) | 8.84 (active)
CCOC(=O)N1CCC(N2C(=O)c3ccccc3C2Nc2ccc3c(C)cc(=O)oc3c2)CC1 (stereo unspecified) | 4.01 (active)
O=c1c2ccccc2ncn1CCCOc1ccccc1[N+](=O)[O-] | -0.198
CC1CCc2c(sc(NC(=O)C(=O)NCc3ccco3)c2C#N)C1 (stereo unspecified) | 11.4 (active)
NC(=O)NC(=O)CSc1nc(C2CCCCC2)n(-c2ccccc2)n1 | -0.264
Cc1onc(-c2c(F)cccc2Cl)c1C(=O)N1C=CC(C(F)(F)F)=NCC1 | -0.013
CCOc1ccc(Nc2oc(-c3ccccc3Cl)nc2C#N)cc1 | -0.217
CCCCNC(=O)CSc1nc2ccccc2c(=O)n1Cc1ccc2c(c1)OCO2 | 0.908
O=C(OCCN1C(=O)c2cccc3c(N4CCOCC4)ccc(c23)C1=O)c1ccc(Cl)cc1Cl | -0.884
C=CCSc1nc2sc3c(c2c(=O)n1CC=C)CCc1ccccc1-3 | -0.139
O=C(c1ccccc1)c1ccc(Oc2ncccn2)cc1 | -0.321
CNC(=O)CSc1nc2c(c(=O)n(C)c(=O)n2C)n1Cc1ccc(C)cc1 | 2.07

SMILES | z-score
CCCCCCCCCc1nc(N)n[nH]1 | -0.191
Cc1ccc(C)c(NC(=O)/C(C#N)=C/c2ccc(Sc3nncn3C)c([N+](=O)[O-])c2)c1 | -0.0512
COc1cc(CNc2ccc(CNc3ncn[nH]3)cc2)ccc1OCc1ccccc1 | -0.026
CC1Nc2nc(N(C)C)[nH]c(=O)c2NC1C (stereo unspecified) | 0.838
CCCCNC(=S)Nc1ccc([N+](=O)[O-])cc1 | 2
CCOc1cc(C(=O)OCC(=O)c2c(C)[nH]c3ccccc23)ccc1OCC(=O)N1CCOCC1 | -0.335
Cc1ccc(C)c(OCC(O)CN2CCC(CN3C(=O)c4cccc5cccc(c45)C3=O)CC2)c1 (stereo unspecified) | -0.000796
OCCNc1nc(N2CCCC2)nc(N2CCCC2)n1 | -0.968
CC(Sc1nc(-c2ccccc2)cc(C(F)(F)F)n1)C(=O)N1CCOCC1 (stereo unspecified) | -0.153
O=C1c2ccccc2OC2(C=Cc3ccccc3O2)N1Cc1ccccc1 (stereo unspecified) | 0.198
CCCCN(C)S(=O)(=O)c1ccc(C(=O)Nc2nnc(-c3cccs3)o2)cc1 | 7.18 (active)
CCOC(=O)N1CCN(C(=O)c2cc3cc(Br)ccc3oc2=O)CC1 | -0.271
Cc1ccc(-c2nn(CC(=O)Nc3cccnc3)c(=O)c3ccccc23)cc1 | -0.291
O=C(CSC1=Nc2ccccc2C2=NC(CC(=O)NCc3ccco3)C(=O)N12)NCC1CCCO1 (stereo unspecified) | -0.919
COc1ccc(/C=c2\s/c(=C/C(=O)c3ccc(C)cc3)[nH]c2=O)cc1OC | 0.46
COc1ccc(S(=O)(=O)n2nc(-c3ccc(Cl)cc3)cc2N)cc1OC | -0.0966
CC1=C/C(=N\OS(=O)(=O)c2ccccc2)C=CC1=O | 3
COc1ccc(OCC(=O)NC(=S)Nc2ccc(S(=O)(=O)Nc3cc(OC)nc(OC)n3)cc2)cc1 | -0.254
Cc1cc([N+](=O)[O-])ccc1-c1ccc(C2Nc3ccccc3C(=O)N2O)o1 (stereo unspecified) | 3.53 (active)
CC1CCCCN1CCNc1nc(=S)[nH]c2ccccc12 (stereo unspecified) | -0.105
CCN(CC)CCn1c(=S)[nH]c2ccc(Cl)cc2c1=O | 1.01
Cc1ccc(NC(=S)NNC(=O)c2cn(C)nc2C)cc1 | 0.188
O=C(CCN1C(=O)C2CC=C(Cl)CC2C1=O)NCc1ccco1 (stereo unspecified) | -0.187

SMILES | z-score
O=C(Nc1ccc2c(c1)oc1ccccc12)c1ccc2c(c1)OCO2 | 0.81
O=C(NCCO)c1scc2c1OCCO2 | 0.107
O=c1cc(O)nc(SCc2ccccc2)n1-c1ccc(F)cc1 | -0.305
Cn1cc(S(=O)(=O)CC(=O)Nc2ccc(Br)cc2)c2ccccc21 | -0.0267
Cc1ccc(Nc2nc(N)c([N+](=O)[O-])c(NCc3ccco3)n2)cc1C | 0.169
Cc1ccc(-n2c(=S)[nH]c3sc4c(c3c2=O)CCc2ccccc2-4)cc1 | 2.33
COC(=O)c1sccc1NC(=O)CSc1ccccc1NS(=O)(=O)c1ccc(Cl)cc1 | 3.6 (active)
COC(=O)c1cccc(NC(=O)NC23CC4CC(CC(C4)C2)C3)c1 | -0.16
Cc1ccc(C)c(NS(=O)(=O)c2c(C)ccc3nsnc23)c1 | -0.891
c1ccc2sc(Nc3nc4cc5c(cc4s3)OCO5)nc2c1 | 0.501
CC1CN(Cc2ccccn2)CCC1=O (stereo unspecified) | -0.215
CCC1(C)Cc2c(sc3c2c(=O)n(C)c2nnc(SCc4ccc5c(c4)OCO5)n32)CO1 (stereo unspecified) | 3.12 (active)
Cc1ccc(Nc2nc3nonc3nc2N(C)C)cc1 | -0.0276
COC(=O)C1=C(C)NC2=C(C(=O)CC(C)(C)C2)C1c1ccsc1 (stereo unspecified) | 0.803
C=CCNC(=S)N1CCN(c2ccc([N+](=O)[O-])cc2)CC1 | 2.09
NC(=O)CSc1ncnc2c1cnn2Cc1ccccc1 | 4.34 (active)
O=C(O)C1CCN(C(=O)c2ccc(Cl)cc2)CC1 | 0.000989
Cn1c(SCC(N)=O)nnc1-c1ccccc1 | 0.403
Cc1ccc(C(=O)NC(=S)Nn2cnnc2)cc1 | -0.262
O=C(Nc1ccc2ccccc2c1)C(c1ccccc1)C1CCCC1 (stereo unspecified) | 0.0599
O=C(Nc1ccncc1)Nc1ccccn1 | -0.133
O=C(C1=C(O)/C(=C/c2ccc(O)cc2)CCC1)C(F)(F)F | 0.181
CC1Cc2ccccc2N1C(=O)COC(=O)Cn1cnc2ccccc2c1=O (stereo unspecified) | -0.55

SMILES | z-score
Cc1nc(NC(=O)CSc2ccc(-c3nc4ccccc4[nH]3)cn2)sc1C | -0.0534
COc1cc(NC(=O)c2ccc(C)cc2)c(OC)cc1NC(=O)CN1CCCCC1 | 2.37
COc1ccc(C(C#N)N2N=C(c3ccccc3)CC2c2ccccc2)cc1OC (stereo unspecified) | 0.0225
S=C(NCc1cccs1)Nc1ccc(Cl)cc1 | 0.118
O=C(NCc1ccco1)c1cc(-c2ccc3c(c2)OCO3)on1 | -0.862
CC(C)(C)NC(=O)COC(=O)c1ccccc1OCC(=O)Nc1ccc(Br)cc1 | -0.154
COc1cc(NC(=O)c2ccc3c(c2)OCO3)c2ncccc2c1 | -0.168
CC(/C=N/n1c(-c2ccc(C)cc2)n[nH]c1=S)=C\c1ccco1 | 0.323
COc1ccc(-c2csc(NC(=O)c3nc(-c4ccccc4)oc3C)n2)cc1 | 0.528
CC(C)CCNC(=S)Nc1ccc([N+](=O)[O-])cc1 | 1.2
Cc1ccc(/C=N/NC(=O)c2cccs2)s1 | 1.3
Cc1ccc2c(c1)CCCN2C(=O)c1ccncc1 | 0.255
CC(C)C(=O)Nc1nnn(C)n1 | 9.51 (active)
Cc1cc(C)c(C)c(S(=O)(=O)NCc2ccc(C(=O)N3CCCCC3)cc2)c1C | 0.249
Cc1cc(OCCN2CCCCC2)nc2ccccc12 | 0.234
CC(=O)c1ccc(OCC(O)CN2CCCC(C)C2)cc1 (stereo unspecified) | -0.0491
CCc1ccccc1NC(=O)CSc1nc2n[nH]c(C)c2c(=N)n1-c1cccc(OC)c1 | 0.747
CCC1Cc2c(nc3c4c(nc(N5CCOCC5)c(C#N)c24)NC(C)=N3)O1 (stereo unspecified) | -0.387
O=C(CCC(=O)c1ccc(Oc2ccccc2)cc1)Nc1ccc(Cl)cc1Cl | 0.0353
FC(F)(F)COc1nc(OCC(F)(F)F)nc(N2CCN(c3ccccc3)CC2)n1 | -0.193
O=C(Nc1ccc(Cl)cc1)C1CCC(=O)N1Cc1ccccc1Cl (stereo unspecified) | 0.406
O=[N+]([O-])c1ccc(-c2csc(N3CCc4ccccc4C3)n2)cc1 | -0.0911
OCCCc1nc2n(n1)C(c1cccs1)C=C(c1ccccc1)N2 (stereo unspecified) | 2.68

SMILES | z-score
O=C(CCS(=O)(=O)c1cccc2nsnc12)NCc1ccccc1Cl | 0.429
COc1cccc(CNC(=O)C2(C)Oc3ccccc3NC2=O)c1 (stereo unspecified) | -0.3
COc1ccc(C)cc1NC(=O)NCCC1=CCCCC1 | 10.6 (active)
COc1ccc(OC)c(NC(=O)CSCc2cnn(-c3ccccc3)c2-n2cccc2)c1 | 0.126
CCOC(=O)c1ccc(NC(=S)NC2CCCC2)cc1 | 2.61
O=C(NCCc1ccncc1)Nc1ccccc1 | 0.141
N=C1/C(=C/c2cccn2-c2cccc([N+](=O)[O-])c2)C(=O)N=C2SC=CN12 | -0.207
COc1ccc(N/C(C)=C2/C(=O)C(=O)N(CCO)C2c2ccc([N+](=O)[O-])cc2)cc1 (stereo unspecified) | -0.701
O=C(NCC1CCCO1)C(c1ccc(F)cc1)N(Cc1ccc(F)cc1)C(=O)Cn1nnc(-c2cccs2)n1 (stereo unspecified) | 2.46
COc1cc(S(=O)(=O)N2CCOCC2)ccc1NC(=O)COC(=O)CC12CC3CC(CC(C3)C1)C2 | 0.016
CC(=O)c1ccc(NC(=O)COC(=O)CCC(=O)c2cccs2)cc1 | 0.114
CCOC(=O)c1c(C)n(C)c2ccc(O)c(CN3CCCCC3)c12 | 0.782
CCn1c(=O)n(Cc2ccco2)c(=N)c2c3c(sc21)COC(C)(C)C3 | -0.025
CC(C)(C)/C(O)=C/c1nc2ccccc2[nH]c1=O | -0.317
C/C(=N/NC(=O)c1sc(NS(=O)(=O)c2ccccc2)nc1C)c1ccccc1 | 0.345
COc1ccc(NC2=NC(=S)N(c3ccccc3C)C23CCCCC3)cc1 | 15.4 (active)
Fc1ccccc1NC(=S)NNc1ncc(C(F)(F)F)cc1Cl | 1.37
COc1ccc(-c2cc(-c3ccc(F)cc3)nc(N3CCN(C)CC3)n2)cc1 | 0.083
O=C(O)CC1C(=O)NCCN1Cc1ccc(F)c(F)c1 (stereo unspecified) | -0.183
